The list is not random: actives were taken first. Their share in the collection is about 7.9%.
SW480 rereplic: DNA re-replication induction in SW480 cells; SW480 DNA re-replication, Hoechst DNA content imaging, 48 h; AID 624297; actives 1.8% (n = 340,000); Potency, µM (series often up to 46.1 µM), without a hit: top-dose re-replication activation, actives largely listed as activators; further: % of control where 0% means no effect; nearly all actives have a fitted effect of over 55% in size
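Image-based read-out: total Hoechst fluorescence of nuclei (405 nm excitation, 500-530 nm emission), with hits raising the fraction of high-intensity nuclei. SW480 colon cells incubated 48 hr with compounds at 37 C.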
KB-3-1 cytotox: kills parental KB-3-1 adenocarcinoma cells; KB-3-1 viability, CellTiter-Glo ATP luminescence, 72 h; Potency, µM (doses to about 46.1 µM), actives largely listed as cytotoxic; actives 1.4% (n = 400,000); AID 1347075; further: on the % scale 0 is the no-effect control and ±100 the full control effect; nearly all actives have a fitted effect of over 60% in size
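Viability of parental KB-3-1 cells, measured by CellTiter-Glo luminescence, followed a 72 h incubation at 37 °C with pinned compounds in phenol-red-free DMEM containing 10% FBS.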
HT1080NT lethal: kills 2HG-producing HT-1080-NT fibrosarcoma cells. actives 1.6% (n = 360,000). HT-1080-NT fibrosarcoma viability, CellTiter-Glo ATP luminescence, 48 h. AID 686970. Potency, µM (highest dose often 46.1 µM), for the others: at the highest dose activity, negative = less viability, most hits filed as cytotoxic;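 further: NT is the 2HG producing partner of a matched IDH1 knockdown line; 0% = DMSO-treated cells and -100% = media-only wells without cells; nearly all actives have a fitted effect of over 55% in size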
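A 48-hour cytotoxicity screen used HT-1080-NT cells plated 2 hours before compound delivery. ATP-based CellTiter-Glo luminescence measured viability, normalized to DMSO and no-cell controls.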
KB-V1 cytotox: KB-V1 MDR subline cytotoxicity | KB-V1 MDR cells viability, CellTiter-Glo, 72 h | AID 1347076 | Potency, µM (highest dose often 46.1 µM), most hits filed as cytotoxic | actives 3.4% (n = 400,000); further: on the % scale 0 is the no-effect control and ±100 the full control effect; nearly all actives have a fitted effect of over 60% in size
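Cytotoxicity toward P-gp-expressing KB-V1 cells was determined as loss of CellTiter-Glo luminescence after 72 h at 37 degrees C. Compounds were tested in quantitative HTS format across a concentration range, with curves fitted to normalized data.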
HT1080 IDH1KD tx: toxicity to HT-1080 IDH1 knockdown cells (counter line) | HT-1080 IDH1 knockdown viability, ATP luminescence, 48 h | Potency, µM (doses to about 46.1 µM), without a hit: top-dose activity, negative = toxicity, usual class: cytotoxic | actives 2% (n = 360,000) | AID 686971;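 further: 0% = DMSO wells and -100% = cell-free medium wells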
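% activity derives from luminescence (CellTiter-Glo), normalised to DMSO and no-cell wells. HT-1080-IDH1KD cells, 750/well, had 48 h compound exposure at 37 °C.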
MCF10A rereplic: inducers of DNA re-replication in MCF 10A breast cells; MCF 10A DNA re-replication, Hoechst nuclear intensity, 48 h; actives 2.9% (n = 350,000); Potency, µM (top dose mostly 46.1 µM), for the others: top-dose activity, positive = re-replication, most hits filed as activators; further: % of control where 0% means no effect; nearly all actives have a fitted effect of over 50% in size
* = called active by the depositor; i = inactive; ? = inconclusive; . = no result given; [ ] = another dose, or the depositor's remark. The call rests on the fitted dose curve; in most records, active means well fitted curve in the direction sought with a large enough effect; inconclusive means small, poorly fitted or top-dose-only effect, or another doubt; inactive means no such curve, though single readings can be large; an effect the other way counts as inactive or inconclusive. Potency means the concentration at half of the fitted maximal effect.

SMILES	SW480 rereplic	KB-3-1 cytotox	HT1080NT lethal	KB-V1 cytotox	HT1080 IDH1KD tx	MCF10A rereplic
CN(C)C(=O)Oc1ccc(OC(=O)N(C)C)cc1	2%[9.22 µM]	i	10%	i	10%	?
COc1cc2c3c(c1OC)-c1cc(O)ccc1CC3NCC2 (centres undefined)	0%	i	1%	i	2%	1%
Cc1ccc(Cl)c(O)c1	5%	.	.	.	.	2%
Cc1cccc(-n2c(/C=C/c3c(C)[nH]c4ccccc34)nc3ccccc3c2=O)c1	.	i	.	i	.	.
Cc1oc(-c2cccs2)nc1CSCC(=O)N1CCC2(CC1)OCCO2	-9%	i	2%	10µM*	-3%	-8%
FC(F)(F)c1ccc2c(c1)N(CCCN1CCN(CCCl)CC1)c1ccccc1S2	-3%	?	?	?	?	?
C[C@H](CO)N1C[C@H](C)[C@@H](CN(C)C(=O)NC2CCCCC2)Oc2c(cccc2N(C)C)C1=O	?	i	0%	i	-11%	-35%
Cc1ccccc1C(O)(Cc1ccccc1)C1CN2CCC1CC2 (centres undefined)	-8%[9.22 µM]	10µM*	?	?	?	4%
CC1=CC(O)C(O)C2(C)C1CC1OC(=O)C(O)C3C(C)C(O)C4(O)OCC13C42 (centres undefined)	-4%	?	-12%	i	?	17%
CCOC(=O)NC(O)C(Cl)(Cl)Cl (centres undefined)	3%	.	.	.	.	-2%
C[N+]1([O-])[C@@H]2CC[C@H]1CC(OC(=O)[C@@H](CO)c1ccccc1)C2 (some centres undefined)	-1%[20.6 µM]	.	.	.	.	2%[20.6 µM]
CN1C(=O)[C@@H](NC(=O)c2cc3ccccc3[nH]2)N=C(c2ccccc2)c2ccccc21	?	.	.	.	.	-1%
N#Cc1cc2c(nc1SCC(=O)Nc1cccc(C(F)(F)F)c1)C1CCN2CC1	.	?	.	9.2µM*	.	.
CC(=O)O[C@@H]1CC[C@]2(C)C3CC[C@@]4(C)C(C[C@@H](O)[C@@H]4O)C3[C@@H](OC(C)=O)C[C@H]2C1 (some centres undefined)	4%	i	-11%	i	-8%	-11%
C[C@H](N)Cc1ccccc1	2%	.	.	.	.	0%
Cn1sc(Cl)cc1=O	-7%	.	.	.	.	11%
CCN(CCNc1ccc([N+](=O)[O-])c2cccnc12)S(=O)(=O)c1ccccc1	-9%	i	5%	i	9%	10%
CCCCCn1c(=O)c(C(=O)Nc2ccccn2)c(O)c2ccccc21	3%	i	-8%	6.5µM*	-7%	-4%
CCCCn1c(O)c(C(CC)=NCc2ccc(F)cc2)c(=O)[nH]c1=O	-4%	?	1%	10µM*	-10%	15%
N#Cc1cccc(NC(=O)CSc2nc3c(cc2C#N)N2CCC3CC2)c1	.	?	.	i	.	.
COCCNC(=O)c1c(NC(=O)c2ccco2)n(Cc2ccccc2)c2nc3ccccc3nc12	2.6µM*	i	-19%	i	-9%	?
CCSc1nnc(NC(=O)c2cccn(Cc3ccc(Cl)cc3)c2=O)s1	.	i	.	i	.	.
COc1ccc(C(=O)N2Cc3cnnn3-c3ccccc3C2C#N)cc1 (centres undefined)	?	i	16%	i	12%	2%
Nc1c(C(=O)NCCN2CCOCC2)c2nc3ccccc3nc2n1Cc1ccccc1	23µM*	i	-6%	?	-5%	15µM*
CCOC(=O)Cc1csc(NC(=O)c2c(O)c3ccccc3n(CCC(C)C)c2=O)n1	25%	?	11%	8.2µM*	3%	7%
SMILES	SW480 rereplic	KB-3-1 cytotox	HT1080NT lethal	KB-V1 cytotox	HT1080 IDH1KD tx	MCF10A rereplic
Cc1cc(C)c(OCC(=O)Nc2cccc(NC(=O)c3ccco3)c2)c(Br)c1	1%	i	?	21µM*	?	1%
Clc1cccc(N2Cc3cc(-c4ccccc4)ccc3-n3nncc3C2)c1	.	?	10µM*	i	10µM*	.
CCCCCn1c(=O)c(C(=O)Nc2cccc(C)c2)c(O)c2ccccc21	-4%	?	10%	i	0%	3%
COc1ccc(Nc2nc(N3CCCC3)nc3ccccc23)c(OC)c1	?	i	?	?	11µM*	18µM*
COc1ccc(-c2nc(CSCC(=O)N3CCC4(CC3)OCCO4)c(C)o2)cc1OC	7%	i	-4%	?	-12%	4%
CC(C)C(=O)Nc1ccc([N+](=O)[O-])c(C(F)(F)F)c1	-84%	i	-8%	?	-20%	-10%
COc1cc(-c2ccc(-[n+]3nc(-c4ccccc4)nn3-c3ccc([N+](=O)[O-])cc3)c(OC)c2)ccc1-[n+]1nc(-c2ccccc2)nn1-c1ccc([N+](=O)[O-])cc1	?	.	.	.	.	-1%
COCCCNC(=O)c1c(NC(=O)c2ccccc2Cl)n(Cc2ccccc2)c2nc3ccccc3nc12	10µM*	i	18%	2.6µM*	0%	?
CC1OC(OC2C(O)CC(OC3C(O)CC(OC4CCC5(C)C(CCC6C5CCC5(C)C(C7=CC(=O)OC7)C(O)CC65O)C4)OC3C)OC2C)CC(O)C1O (centres undefined)	1.8µM*	0.18µM*	1µM*	?	0.58µM*	?
O=C1/C(=C/c2ccccc2)C[C@@]2(O)[C@H]3Cc4ccc(O)c5c4[C@@]2(CCN3CC2CC2)C1O5 (some centres undefined)	?	?	1.6µM*	7.3µM*	3.7µM*	4.6µM*
O=C(CN1CCN(CC(=O)Nc2ccc(OCc3ccccc3)cc2)CC1)Nc1ccc(F)cc1	13%	i	?	3.7µM*	?	28%

High-throughput results (PubChem)
